# What was measured:
# Assay in all cases: cross-linking mass spectrometry
# Details in all cases: BS3, purified complex
# NSL1 = NSL1 (UniProt Q96IY1)
# MIS12 = MIS12 (UniProt Q9H081)
# PMF1 = PMF1 (UniProt Q6P1K2)
# DSN1 = DSN1 (UniProt Q9H410)
# SPC24 = SPC24 (UniProt Q8NBT2)
# ZWINT = ZWINT (UniProt O95229)
# SPC25 = SPC25 (UniProt Q9HBM1)
# Sequence of NDC80, O14777 (O14777 whole entry): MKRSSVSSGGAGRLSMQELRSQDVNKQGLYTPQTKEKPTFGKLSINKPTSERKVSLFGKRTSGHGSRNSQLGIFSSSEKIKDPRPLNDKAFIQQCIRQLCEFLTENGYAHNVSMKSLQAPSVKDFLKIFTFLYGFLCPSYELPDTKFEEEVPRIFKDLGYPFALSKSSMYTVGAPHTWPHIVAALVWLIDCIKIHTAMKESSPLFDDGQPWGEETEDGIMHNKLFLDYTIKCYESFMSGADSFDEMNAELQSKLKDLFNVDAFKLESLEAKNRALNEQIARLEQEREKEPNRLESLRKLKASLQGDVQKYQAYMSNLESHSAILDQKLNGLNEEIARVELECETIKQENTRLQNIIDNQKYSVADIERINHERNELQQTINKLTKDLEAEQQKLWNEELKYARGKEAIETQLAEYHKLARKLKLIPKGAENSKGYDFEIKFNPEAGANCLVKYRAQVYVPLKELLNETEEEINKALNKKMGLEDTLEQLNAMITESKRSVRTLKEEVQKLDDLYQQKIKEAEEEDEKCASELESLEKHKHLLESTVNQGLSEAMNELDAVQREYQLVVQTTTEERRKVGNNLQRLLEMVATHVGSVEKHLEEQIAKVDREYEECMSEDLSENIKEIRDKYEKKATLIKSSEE
# Sequence of CENPC, Q03188 (Q03188 whole entry): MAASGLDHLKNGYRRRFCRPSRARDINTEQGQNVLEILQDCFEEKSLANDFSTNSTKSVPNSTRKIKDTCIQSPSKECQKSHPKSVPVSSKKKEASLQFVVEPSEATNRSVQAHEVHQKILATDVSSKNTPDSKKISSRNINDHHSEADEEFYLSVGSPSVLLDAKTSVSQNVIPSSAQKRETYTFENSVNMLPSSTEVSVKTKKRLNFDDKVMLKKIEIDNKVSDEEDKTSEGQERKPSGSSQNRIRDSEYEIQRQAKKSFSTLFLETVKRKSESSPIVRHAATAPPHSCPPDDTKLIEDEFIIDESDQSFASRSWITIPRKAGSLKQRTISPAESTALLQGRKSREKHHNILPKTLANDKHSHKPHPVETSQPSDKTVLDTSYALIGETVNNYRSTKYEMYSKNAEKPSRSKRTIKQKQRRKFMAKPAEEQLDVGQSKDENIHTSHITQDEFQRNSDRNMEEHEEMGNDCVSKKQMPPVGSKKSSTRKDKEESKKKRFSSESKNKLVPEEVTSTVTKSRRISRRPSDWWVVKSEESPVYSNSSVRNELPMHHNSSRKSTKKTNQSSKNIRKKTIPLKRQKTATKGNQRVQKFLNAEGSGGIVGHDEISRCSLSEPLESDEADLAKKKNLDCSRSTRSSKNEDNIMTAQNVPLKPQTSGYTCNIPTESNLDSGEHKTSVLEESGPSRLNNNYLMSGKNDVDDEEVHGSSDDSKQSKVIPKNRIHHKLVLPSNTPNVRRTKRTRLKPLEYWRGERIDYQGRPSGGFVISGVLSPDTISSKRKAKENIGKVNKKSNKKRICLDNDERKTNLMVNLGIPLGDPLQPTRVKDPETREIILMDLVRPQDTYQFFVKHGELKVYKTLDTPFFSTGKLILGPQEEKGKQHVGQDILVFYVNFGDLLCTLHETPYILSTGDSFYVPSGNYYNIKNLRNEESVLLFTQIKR
# Sequence of NSL1 (Q96IY1 whole entry): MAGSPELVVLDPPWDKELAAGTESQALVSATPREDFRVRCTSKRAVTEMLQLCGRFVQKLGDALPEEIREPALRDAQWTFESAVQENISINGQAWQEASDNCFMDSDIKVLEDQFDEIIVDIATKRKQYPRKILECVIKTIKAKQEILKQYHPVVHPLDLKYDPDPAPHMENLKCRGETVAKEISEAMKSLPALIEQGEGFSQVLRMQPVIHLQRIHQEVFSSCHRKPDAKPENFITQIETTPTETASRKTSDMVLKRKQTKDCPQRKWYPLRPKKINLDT
# Sequence of SPC24 (Q8NBT2 whole entry): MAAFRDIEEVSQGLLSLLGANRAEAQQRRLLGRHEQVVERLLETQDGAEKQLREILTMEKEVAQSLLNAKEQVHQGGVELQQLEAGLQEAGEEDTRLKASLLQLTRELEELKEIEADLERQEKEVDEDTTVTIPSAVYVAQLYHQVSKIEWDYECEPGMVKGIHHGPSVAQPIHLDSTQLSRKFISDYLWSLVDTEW
# Sequence of ZWINT (O95229 whole entry): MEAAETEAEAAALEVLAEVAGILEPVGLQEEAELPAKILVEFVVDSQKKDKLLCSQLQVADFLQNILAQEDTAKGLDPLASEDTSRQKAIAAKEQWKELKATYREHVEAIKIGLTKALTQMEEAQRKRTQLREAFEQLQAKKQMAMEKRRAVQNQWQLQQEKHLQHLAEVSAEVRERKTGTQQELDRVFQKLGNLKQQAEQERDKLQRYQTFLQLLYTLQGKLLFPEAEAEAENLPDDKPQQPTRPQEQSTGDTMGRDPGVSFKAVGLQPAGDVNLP
# Sequence of ZWINT, O95229 (O95229 whole entry): as above
# Sequence of NSL1, Q96IY1 (Q96IY1 whole entry): as the sequence (Q96IY1 whole entry) above
# Sequence of KNL1, Q8NG31 (Q8NG31 whole entry): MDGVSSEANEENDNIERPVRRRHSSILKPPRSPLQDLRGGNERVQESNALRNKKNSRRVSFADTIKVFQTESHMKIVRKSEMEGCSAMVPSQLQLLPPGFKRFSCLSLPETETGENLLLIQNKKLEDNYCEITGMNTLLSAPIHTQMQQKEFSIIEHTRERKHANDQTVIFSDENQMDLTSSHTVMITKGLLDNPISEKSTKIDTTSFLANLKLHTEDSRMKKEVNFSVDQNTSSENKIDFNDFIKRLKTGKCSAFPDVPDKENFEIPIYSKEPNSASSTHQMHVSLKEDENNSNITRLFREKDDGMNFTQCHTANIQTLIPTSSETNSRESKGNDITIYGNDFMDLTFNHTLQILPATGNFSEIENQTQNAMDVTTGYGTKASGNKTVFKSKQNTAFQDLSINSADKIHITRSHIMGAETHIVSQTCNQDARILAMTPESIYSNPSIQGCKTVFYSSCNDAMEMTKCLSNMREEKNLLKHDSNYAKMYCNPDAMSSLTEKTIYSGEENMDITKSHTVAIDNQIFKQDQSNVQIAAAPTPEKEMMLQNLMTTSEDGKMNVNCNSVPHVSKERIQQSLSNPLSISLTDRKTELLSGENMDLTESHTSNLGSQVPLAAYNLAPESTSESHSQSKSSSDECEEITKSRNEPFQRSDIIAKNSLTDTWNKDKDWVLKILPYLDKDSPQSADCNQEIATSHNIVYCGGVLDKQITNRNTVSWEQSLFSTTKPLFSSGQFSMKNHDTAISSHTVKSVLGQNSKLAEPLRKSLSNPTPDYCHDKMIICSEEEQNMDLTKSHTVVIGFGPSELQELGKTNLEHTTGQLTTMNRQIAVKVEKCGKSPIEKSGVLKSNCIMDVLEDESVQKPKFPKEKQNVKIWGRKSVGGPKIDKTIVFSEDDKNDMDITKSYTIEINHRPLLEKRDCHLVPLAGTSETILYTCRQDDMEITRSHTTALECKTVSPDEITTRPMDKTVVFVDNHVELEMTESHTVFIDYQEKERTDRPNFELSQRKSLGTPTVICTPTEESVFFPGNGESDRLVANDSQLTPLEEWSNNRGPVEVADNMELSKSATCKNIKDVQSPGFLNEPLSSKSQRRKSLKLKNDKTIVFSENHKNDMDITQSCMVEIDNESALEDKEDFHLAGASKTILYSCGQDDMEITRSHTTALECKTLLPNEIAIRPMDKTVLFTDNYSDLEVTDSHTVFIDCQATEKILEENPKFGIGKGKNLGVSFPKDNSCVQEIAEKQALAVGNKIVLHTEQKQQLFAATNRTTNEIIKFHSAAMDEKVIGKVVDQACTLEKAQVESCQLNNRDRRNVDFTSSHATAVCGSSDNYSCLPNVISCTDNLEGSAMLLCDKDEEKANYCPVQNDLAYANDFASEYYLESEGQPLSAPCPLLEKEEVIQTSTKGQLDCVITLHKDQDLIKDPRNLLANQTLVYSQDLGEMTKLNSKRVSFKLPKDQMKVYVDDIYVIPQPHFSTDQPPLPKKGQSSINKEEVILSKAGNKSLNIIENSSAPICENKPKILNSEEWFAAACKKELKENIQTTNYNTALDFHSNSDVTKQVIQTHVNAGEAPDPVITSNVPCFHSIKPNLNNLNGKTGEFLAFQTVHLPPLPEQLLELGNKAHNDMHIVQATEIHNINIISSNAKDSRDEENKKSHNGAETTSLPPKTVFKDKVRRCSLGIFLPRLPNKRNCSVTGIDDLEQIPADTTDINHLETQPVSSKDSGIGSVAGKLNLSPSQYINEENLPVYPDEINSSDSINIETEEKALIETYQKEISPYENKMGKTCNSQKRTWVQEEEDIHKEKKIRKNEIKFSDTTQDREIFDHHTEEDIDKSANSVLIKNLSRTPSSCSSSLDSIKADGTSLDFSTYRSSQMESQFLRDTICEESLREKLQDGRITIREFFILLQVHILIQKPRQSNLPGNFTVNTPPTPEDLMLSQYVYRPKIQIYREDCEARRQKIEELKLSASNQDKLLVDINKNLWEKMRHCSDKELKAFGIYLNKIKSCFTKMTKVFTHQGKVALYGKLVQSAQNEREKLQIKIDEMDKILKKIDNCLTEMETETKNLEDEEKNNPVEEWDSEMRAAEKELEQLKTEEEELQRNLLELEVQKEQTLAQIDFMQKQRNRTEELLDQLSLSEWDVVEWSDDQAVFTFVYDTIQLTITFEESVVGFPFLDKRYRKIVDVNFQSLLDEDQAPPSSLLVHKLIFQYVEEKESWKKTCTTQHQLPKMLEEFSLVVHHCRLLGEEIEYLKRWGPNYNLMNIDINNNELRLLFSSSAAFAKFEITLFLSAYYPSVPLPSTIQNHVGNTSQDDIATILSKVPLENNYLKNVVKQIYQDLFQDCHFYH
# Sequence of MIS12 (Q9H081 whole entry): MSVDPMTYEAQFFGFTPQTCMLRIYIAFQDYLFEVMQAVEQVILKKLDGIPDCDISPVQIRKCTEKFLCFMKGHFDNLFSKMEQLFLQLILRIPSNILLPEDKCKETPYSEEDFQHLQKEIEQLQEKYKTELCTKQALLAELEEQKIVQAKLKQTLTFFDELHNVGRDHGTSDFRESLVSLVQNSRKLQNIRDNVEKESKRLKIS
substance,measurement,setting,value
"ZWINT, O95229",cross-linked residues,NSL1,K196 - K262
"CENPC, Q03188",cross-linked residues,MIS12,K45 - K81
same,cross-linked residues,PMF1,K45 - K48
"NDC80, O14777",cross-linked residues,DSN1,K300 - K315
same,cross-linked residues,SPC24,K624 - K50
same,cross-linked residues,ZWINT,K271 - K141
"KNL1, Q8NG31",cross-linked residues,NSL1,K2247 - K268
"PMF1, Q6P1K2",cross-linked residues,SPC24,K79 - K98
"NSL1, Q96IY1",cross-linked residues,SPC25,K275 - K203
